# From ChEMBL document CHEMBL4513216, “Probing the Open Global Health Chemical Diversity Library for Multistage-Active Starting Points for Next-Generation Antimalarials” (ACS Infect Dis, 2020)
# Out of some 69,000 compounds screened, about 8,600 (12%) showed an effect of 50% or more. This excerpt belongs to a sample that is enriched for strong results.
# Tested on: Plasmodium berghei
# Assay: Screen against P. berghei liver stage (PbLuc), transformed with Luciferase, at 10uM
# Format: functional, HepG2
# Details: tested at 10 uM
row,SMILES,INHIBITION [%]
1,Cn1cc(N2CC3(COCCN(Cc4nccs4)C3)OCC2=O)cn1 (configuration not stated),56.7
2,N#Cc1ccc(OC2CCN(C(=O)c3ccccc3Cl)CC2)nc1,7.44
3,O=S(=O)(c1ccc(F)cc1)N1CCCC(c2nccs2)C1 (configuration not stated),13.5
4,Cc1ccc(C(=O)N2CCC3(CCCN(c4ncc(F)cn4)C3)C2)cn1 (configuration not stated),36.7
5,CNC(=O)COc1ccc(CNCc2cc(F)ccc2F)cc1,-4.12
6,CC(=O)N1CCc2c(nc(N(C)C)nc2NCCC2CCCCO2)C1 (configuration not stated),45.1
7,Cc1nc(CN2CCCC2c2noc(C3CC3)n2)nc2ccccc12 (configuration not stated),80.25
8,O=C(O)c1cnc2c(Br)cccc2c1O,27.5
9,Cc1ccc(NCc2cnc3n2CCN(c2ncccn2)CC3)nn1,35.2
10,CC(C)OC(=O)CNC(=O)Nc1ccc(-c2nc(C(C)C)no2)cc1,-17.8
11,O=C(CO[C@@H]1CC[C@H]2[C@H]1OCCN2Cc1ccccn1)N1CCCC1,54.1
12,Cc1cccc(CN2CCCC(O)(CNCCc3c[nH]cn3)C2=O)c1 (configuration not stated),48.1
13,COc1cccc(-c2nc(CC(=O)NC3(C)CCS(=O)(=O)C3)cs2)c1 (configuration not stated),-10.1
14,O=C(c1ccc(CN2CCCCC2)cc1)N1CCCC1c1cccs1 (configuration not stated),31
15,O=c1ccc2c(n1Cc1cccnc1)CCN(Cc1ccoc1)CC2,-110
16,CC(C)[C@H]1CN(Cc2ccccn2)C[C@@H]1NS(=O)(=O)C1CC1,67.5
17,COc1ccc(OC)c2c(C)cc(N(C)CCO)nc12,0.897
18,O=C1NC(c2ccccc2)=N[C@@]12CC[C@@H]1CN(Cc3ccccc3)C[C@@H]12,-21.3
19,CCc1cnc(NCCCOC2CCCC2)nc1,-27
20,CCC[C@@H]1CN(Cc2ccc(C(F)(F)F)nc2)C[C@H]1C(=O)O,37.2
21,O=C(O)c1ccccc1CN1CCCC(Cc2ccn[nH]2)C1 (configuration not stated),7.721
22,c1cnnc(N2CCCC2CNc2ncnc3sccc23)c1 (configuration not stated),-19.6

row,SMILES,INHIBITION [%]
1,CC(C)c1ncc2c(n1)CN(Cc1cccc(C(N)=O)c1)CC2,-34
2,Cc1nnsc1CN1C[C@@H]2CC[C@H]1CN(Cc1ccccc1)C2,46.4
3,CCCC(=O)N1CC[C@@H]2[C@H](CC1)N(Cc1cccnc1)CCS2(=O)=O,-1.53
4,CCOC(=O)[C@]12CCCN(Cc3ccco3)C[C@H]1CN(S(C)(=O)=O)C2,6.67
5,CCCC(=O)N1CCc2nc3cc(OC)c(OC)cc3c(=O)n2CC1,44.1
6,c1cc(CO[C@@H]2CN(Cc3ccoc3)[C@@H]3CCCO[C@@H]32)ccn1,47.5
7,Cc1ccc(CN(C)C(=O)CN2CCCC(Cn3cncn3)C2)cc1 (configuration not stated),51.1
8,CC(CN1CCC(CCO)CC1)n1cnc2ccccc21 (configuration not stated),-0.217
9,COc1ccc(N2CCN(CC(O)c3ccc(C)cc3C)CC2)cc1 (configuration not stated),41.6
10,Cc1nc(N)ncc1C(=O)N1CCCC(CCc2ccc(F)c(F)c2)C1 (configuration not stated),38.5
11,COc1ccc(C(C)N2CCC(CNC(C)=O)CC2)cc1Cl (configuration not stated),70.3
12,CNC(=O)CS(=O)(=O)C1CCN(S(=O)(=O)c2cccc(Cl)c2C)CC1,80
13,CN(Cc1ccco1)[C@@H]1CN(Cc2ccoc2)C[C@@H]2CCCO[C@@H]21,41.3
14,CC(Cn1cncn1)NCc1ccc2nonc2c1 (configuration not stated),12
15,Cc1nc2c(c(NCCN3CCOCC3)n1)CCN(C)C2,7.55
16,Cc1cc(NCCO)nc2[nH]nc(N)c12,26.7
17,Cc1n[nH]c(C)c1-c1nccnc1CC1CCCN(C)C1 (configuration not stated),23.2
18,CC(NC(=O)NCCc1ccc(Cl)s1)c1ccccn1 (configuration not stated),-12.1
19,Cc1nc(CN2CCO[C@@H]3CN(Cc4ccccn4)CC[C@@H]3C2)cs1,42.3
20,CN1C[C@@H]2COC[C@]2(C(=O)NCc2cccs2)C1,4.02
21,Cn1cc(CN2CCC[C@]3(C[C@@H](Oc4ncccc4F)CO3)C2)cn1,35.5
22,COc1cccc(CN2CCc3nc(C(=O)NCC(C)C)sc3CC2)c1,84.5

row,SMILES,INHIBITION [%]
1,Cc1nc(CCCNC(=O)C2CC(=O)N(C3CC3)C2)sc1C (configuration not stated),56.8
2,CCc1nn(C)c(Cl)c1CN1CCN(c2ccc(C(N)=O)cn2)CC1,40.7
3,CCc1nc(C2CCCN(C(=O)NC(C)C)C2)no1 (configuration not stated),13.6
4,Cc1cnn(CC2CCCN2CC(=O)NC2CCN(C3CC3)CC2)c1 (configuration not stated),-42.3
5,Cc1nc(C2CCCN(C(=O)c3cccc4c3OCCO4)C2)no1 (configuration not stated),15.3
6,CC1CCN(C(=O)c2cnc(CC3CCCN(C)C3)cn2)CC1 (configuration not stated),24.4
7,O=C(NCCn1ccc(-c2ccncc2)n1)C1CC1,52.6
8,CC(CN1CCC2(CC1)N=C(N(C)C)NC2=O)c1ccccc1 (configuration not stated),0.825
9,CN(Cc1ccc(Cl)c(Cl)c1)C(=O)CNC(N)=O,-36.3
10,CCOCCC(=O)N1CCCC(c2ncc[nH]2)C1 (configuration not stated),48.1
11,CCOC(=O)c1ccc(S(=O)(=O)NCc2cccnc2N(C)C)cc1,83.2
12,O=C(NCC1CCC(c2ccnc3ncnn23)CC1)C1CC1 (configuration not stated),21.1
13,Cc1cnc(CNc2ccccc2CN(C)C(=O)c2cccs2)o1,55.6
14,CCCN(CCc1ccccn1)C(=O)Cn1cc(C)cn1,78.8
15,O=C(CCCN1CCCCC1)N[C@H](C(=O)O)c1cccc(F)c1F,34.5
16,Cc1cnc(N)c(C(=O)C2CCN(C(=O)c3ccccc3F)CC2)c1,56.9
17,CN1CC2(CCN(Cc3cccnc3)CC2)c2cc(F)ccc21,-29.8
18,Cc1cc(C(=O)NCc2ccnc(N3CCOCC3)c2)c(C)s1,4.65
19,OC(CN1CCN(Cc2ccccc2)CC1)C1CC1 (configuration not stated),-20.5
20,Cc1csc(C(C)(C)NCCOc2ccc(CC#N)cc2)n1,58.1
21,Cn1cccc1C(=O)N1CCC2(CC1)CCN2S(C)(=O)=O,20.1
22,Cn1cc(-c2nc(CN3CCN(CCO)CC3)cs2)cn1,-0.847

row,SMILES,INHIBITION [%]
1,CC(C)c1nsc(N2CCOCC2)n1,7.3
2,NCCn1cc(C(=O)N2CCNC(=O)C2c2cccc(F)c2)nn1 (configuration not stated),-13.8
3,CN(CC1CC1)c1ccc2ccc(C(=O)NCCc3ccccc3)cn12,38.3
4,Cc1nn(C)c(C)c1CC(=O)NCc1ccnc(N2CCOCC2)c1,-34
5,CCc1nc2ccccc2c(=O)n1CC1(O)CCN(S(C)(=O)=O)CC1,52.9
6,Cc1nc(N(Cc2ccncc2)CC2CCCO2)c2ccsc2n1 (configuration not stated),40.8
7,Cc1cc(C(F)(F)F)nc(CNc2cc(C)nc3cc(C)nn23)n1,43.2
8,O=C(NCCc1cc2nc(-c3ccncc3)ccn2n1)C1CC1,23.6
9,Cc1noc(CN2CCOC(CN(C)C)C2)n1 (configuration not stated),31.9
10,CCc1c(C)nc2n(c1=O)CC(C(=O)Nc1ncccc1C)CS2 (configuration not stated),-0.621
11,CCOCC1CN(Cc2ccsc2)Cc2cnn(C)c21 (configuration not stated),36.2
12,OC1(Cn2ccc3ncccc32)CCN(Cc2ccccc2F)CC1,70.1
13,Cc1cnn(CC(C)NCc2ccccc2OCc2cccnc2)c1 (configuration not stated),13.3
14,O=C(NCc1ccc(CN2CCCC2)cc1)NCc1ccon1,20.4
15,CCOCC(=O)N1CCC(Oc2ccc(C(F)(F)F)cn2)CC1,11.8
16,O=C(NCCO)Nc1cccc(Cl)c1SC(F)F,13
17,Cn1c(C2CC2)nc2c1CCN(CC(=O)Nc1nccs1)C2,11.9
18,COCC1(C(=O)N[C@H]2CN(c3noc(C)n3)C[C@@H]2C2CC2)CCC1,2.79
19,COc1ccc(-c2cccc3c2OC(CN)C3)cc1F (configuration not stated),47.1
20,COc1ccc(-c2nccn2CCN2CCCCC2)c(OC)c1OC,55
21,CCc1c(C)nc(C)nc1N1CCC(NCCSc2nnnn2C)CC1,36.2
22,CN(Cc1ccc(-n2cccn2)cc1)Cc1cnc(N(C)C)nc1,37.4

row,SMILES,INHIBITION [%]
1,Cc1nn(C)c(C)c1NC(=O)c1cccc(CN2C[C@H]3CC[C@@H](C2)N3)c1,16
2,CC(C)[C@H](NS(C)(=O)=O)C(=O)NCc1cc(-c2cccc(Cl)c2)nn1C,45.6
3,CNC(=O)[C@H]1C[C@H]2CN(C(=O)Nc3ccccc3)C[C@@H]1O2,-26.5
4,Cc1ccoc1C(=O)N1Cc2c(Cn3ccnc3)nn(C)c2C1,39.2
5,O=C(C1CCOC1)N1CCC2(CC1)COCCN(Cc1ccncc1)C2 (configuration not stated),1.94
6,Cc1ccc(CN2CCOCC3(CCN(Cc4cccs4)C3)C2)o1 (configuration not stated),-34
7,COc1ccccc1N1CCN(Cc2cnc3c(c2)c(C)nn3C)CC1,32.3
8,Cc1c[nH]c(C2COCCN2C(=O)CCc2c(C)n[nH]c2C)n1 (configuration not stated),-3.65
9,Cn1nc(C(=O)NCCc2ccc(OC3CCCC3)cc2)ccc1=O,35.5
10,CCc1nc(CN2CCCN(c3ncnc4ccsc34)CC2)no1,91.1
11,Cc1noc(C)c1CN(C)Cn1nccc1-c1cccnc1,36.2
12,COC(=O)CCSc1nncn1-c1ccc(OC)nc1,22.6
13,O=C(CCn1c(C(F)(F)F)cc2cccnc21)N1CCC(O)CC1,29.2
14,CC(C)COCc1cncc2c1CCN(Cc1cnn(C)c1)C2,71.8
15,Cc1ccsc1C(=O)NCc1ccnc(OCC(F)(F)F)c1,39.5
16,CCC(C)NC(=O)CCn1ccc(C)n1 (configuration not stated),-5.77
17,Cc1ccc(S(=O)(=O)c2ncccc2CN2CCN(C)CC2)cc1,68.4
18,Cc1c(CNC(=O)c2cn(CCC3CCCCN3)nn2)cnn1C (configuration not stated),-70.7
19,Cc1nc2n(n1)CC(Nc1nc(-c3ccccc3)no1)CC2 (configuration not stated),-6.51
